Laboratory results from PubChem BioAssay (NCI).
About 83,000 compounds went through this panel and 20% of them were active in at least one assay; those are over-represented in the sample as a whole.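 Step 1: grow cells in 96-well plates. Step 2: add test compound at a single concentration. Step 3: incubate 48 h. Step 4: record percent growth.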 Unmarked numbers belong to inactive results. Active and inactive are the calls of the source. The calls were made as follows: active = growth percent below 10; inactive = the rest.

Test system: MDA-MB-468 breast
Test: NCI-60 one-dose screen, 48 h (100 = growth as untreated, 0 = no growth, -100 = all killed)
Details: 10 µM unless noted

| SMILES | growth |
| --- | --- |
| C[C@@H](Oc1cc(-c2cnn(C3CC4(CNC4)C3)c2)cnc1N)c1c(Cl)ccc(F)c1Cl | 20.5% |
| COc1ccc(/C=C/C(=O)c2cccc(OCCCCOc3cccc(C(=O)/C=C/c4ccc(OC)c(OC)c4)c3)c2)cc1OC | 23.1% |
| CC(C)[O-].CC(C)[O-].CN(CCN(C)Cc1cc(F)cc(F)c1[O-])Cc1cc(F)cc(F)c1[O-].[Ti+4] | -36.8% (active) |
| Nc1n[nH]c(-c2cc(Cl)ccc2O)c1-c1ccccc1 | 83.5% |
| CCCCC(C#N)C(N)=O (stereo unspecified) | 119% |
| O=C1/C(=C/c2cn(-c3ccccc3)nc2-c2ccccc2)SC(=S)N1CCc1ccccc1 | 103% |
| N#Cc1ccccc1Cn1c2nc(=N)c3ccccc3c-2nc2ccccc21 | 24.3% |
| COc1cc(/C=C/C(=O)Nc2cccnc2Nc2cc(OC)c(OC)c(OC)c2)cc(OC)c1OC | 99.8% |
| O=C(NNc1nc2cc(F)cc(F)c2n2cccc12)c1ncccn1 | 3.64% (active) |
| CC(=O)Oc1ccc(C2OC(c3ccc4ccccc4c3OC(C)=O)=NN2C(C)=O)c(OC(C)=O)c1 (stereo unspecified) | -14.4% (active) |
| CC(C)C(=O)Nc1ccc(-c2nc(-c3cccc(OCCN4CCOCC4)c3)c(-c3ccnc(Br)c3)[nH]2)cc1 | 23.2% |
| C[N+]1=C(/C=C/c2ccccc2Cl)C(C)(C)c2ccccc21 | 88.1% |
| N#Cc1cnc2cc(OC[C@H](O)CO)c(NC(=O)CC3CSSC3)cc2c1Nc1ccc(OCc2cccc(F)c2)c(Cl)c1 | -78.3% (active) |
| O=C(Nc1cc(Cl)cc(Cl)c1)Nc1ccc2oc(=O)ccc2c1 | 15.7% |
| CN(CCc1ccccc1)C(=S)N(C(=O)c1ccc([N+](=O)[O-])cc1)c1ccc(Cl)cc1 | 37.4% |
| CC(=O)OC[C@]12CCC(C)(C)C=C1[C@H]1CC[C@@H]3[C@@]4(C)CCCNC(C)(C)[C@@H]4CC[C@@]3(C)[C@]1(C)CC2 | -6.16% (active) |
| O=C(N/N=C\c1ccc(-c2ccc(Br)cc2)o1)c1cc2oc(-c3cccc(C(F)(F)F)c3)cc2[nH]1 | 126% |
| Cc1cccc2c3c(sc12)C(c1ccc(F)cc1)C(C#N)=C(/N=C/c1ccc(Cl)cc1)O3 (stereo unspecified) | 36.2% |
| COc1cc(C(=O)c2c(-c3ccccc3)oc3c(OC)cccc23)cc(OC)c1O | 4.03% (active) |
| NC(=O)N1CCOCC1 | 111% |
| CCO/C=N/C1=C(C#N)C(c2ccc(OC)cc2)c2sc3c(F)cccc3c2O1 (stereo unspecified) | 17.7% |
| CCNC1(NC#N)CCCCC1 | 101% |
| CN1CCN(c2ccc(Nc3nc(NCCNS(=O)(=O)c4ccccc4)c4sccc4n3)cc2)CC1 | 90.5% |
| COC(=O)C1=NNC(=S)N(c2cc(C)[nH]n2)C(=O)C1 | 108% |

| SMILES | growth |
| --- | --- |
| COc1ccc(-c2nocc2-c2cccs2)cc1 | 97% |
| CNC(=O)c1cc(-n2ccc3cc(NC(=O)Nc4ccc(N5CCOCC5)c(C(F)(F)F)c4)ccc32)ccn1 | 95.2% |
| COc1ccc(/C=C(/C(=O)c2ccc(Cl)cc2)C(=O)C(F)(F)F)cc1 | 99.7% |
| Cc1cccc(NC(=O)Cn2cc(CN3CCN(c4ccnc5cc(Cl)ccc45)CC3)nn2)c1 | 90.2% |
| CCN(CC)CCOc1ccc2c(c1O)C(=O)c1ccccc1C2=O | 80.3% |
| COc1cc(-c2nc3cc(Cl)c(Cl)cc3[nH]2)ccc1OCC(=O)N=Nc1c(O)[nH]c2ccc(Cl)cc12 | -56.3% (active) |
| c1ccc(CNc2nc(Nc3ccc(-c4nc5ccccc5[nH]4)cc3)c3cn[nH]c3n2)cc1 | -22% (active) |
| Cc1cnc2nc(NN)[nH]n12 | 91% |
| CCNC(=O)C#Cc1ccc2c(C(=Nc3ccc(CN(C)C)cc3)c3ccccc3)c(O)[nH]c2c1 | 17.2% |
| Cn1cnc([N+](=O)[O-])c1Sc1nnc(-c2ccccc2)c(-c2ccccc2)n1 | 64.8% |
| O=C(CN1CCN(c2cc3c(cc2F)c(=O)c(C(=O)O)cn3C2CC2)CC1)Nc1ccc(C(=O)/C=C/c2ccccc2)cc1 | 33.8% |
| Cc1c(-c2cnc3ccc(Cl)cc3c2C(=O)O)nnn1-c1ccc(Cl)cc1 | 110% |
| Cc1ccccc1COc1ccc(-c2ccnn2-c2ccc(Cl)cc2)cc1 | 41.1% |
| N#C/C(=C1\SC(=O)CN1c1ccccc1)c1nc2ccccc2s1 | 115% |
| COC(=O)[C@]12CC[C@@H](C)[C@H](C)[C@@H]1C1=CC[C@@H]3[C@@]4(C)C(C=O)=C[C@@](C)(COC(C)=O)[C@@H]4C(=O)C[C@@]3(C)[C@]1(C)CC2 | 33.6% |
| O=C(NNC(=O)c1ccc(-n2cc(-c3ccccc3)nn2)cc1)Nc1ccccc1 | 109% |
| CCOC(=O)C1(CC(C)C)CCOC1=O (stereo unspecified) | 99.7% |
| Cc1cc(C(C)(C)CC(C)(C)C)ccc1OCCOCC[N+](C)(C)Cc1ccccc1 | -82.5% (active) |
| Cc1ccc(NC(=O)N[C@@H](Cc2cc(F)cc(F)c2)C(=O)N[C@@H]2C(=O)N3CCC[C@H]3C(=O)N3CCCC[C@H]3C(=O)N[C@@H](C)C(=O)N3C[C@H](C)C[C@H]3C(=O)O[C@H]2C)cc1 | 5.99% (active) |
| O=C(Nc1nc(-c2ccc(Cl)cc2)cs1)c1cc(-c2ccc(Br)cc2)nc2ccc(Cl)cc12 | 98.7% |
| CN(Cc1ccccc1)Cc1ccc([N+](=O)[O-])cc1I | 93.3% |
| C=C1C(=O)O[C@H]2[C@H]1CC/C(CNC(=O)/C=C/c1cccc(OC)c1)=C\CC[C@@]1(C)O[C@@H]21 | -36.5% (active) |
| COc1cc(/C=C2\C(=O)Nc3ccc(N(C)C)cc32)cc(OC)c1OC | -2.28% (active) |
| O=C(O)c1ccc(-n2cc(CNc3cc(F)c(F)c(F)c3)c(-c3ccc(F)cc3)n2)cc1 | 115% |

| SMILES | growth |
| --- | --- |
| CCC/C=C(/C(C)=O)C(=O)OCC | 88.3% |
| CCCCCCCCCCN=C(N)N=C(N)N | -12.9% (active) |
| C=CC(=O)N1CCC[C@H](n2c(=O)n(-c3ccc(Oc4ccccc4)cc3)c3c(N)ncnc32)C1 | 0.223% (active) |
| CCOC(=O)c1c(C(F)(F)F)n([O-])c2ccc(Cl)cc2[n+]1=O | -55.3% (active) |
| O=C1Nc2ccccc2/C1=C\c1cccc(/C=C2/C(=O)Nc3ccccc32)n1 | -33.2% (active) |
| COc1ccc(-c2cnc(-c3ccncc3-c3cccc(OC)c3)o2)cc1 | 31.8% |
| N#CC1C(C#N)C(C(=O)c2ccc(Br)cc2)N2c3ccccc3C=CC12 (stereo unspecified) | -7.38% (active) |
| CCNCc1ccccc1 | 98.6% |
| Sc1cccc2cccnc12 | 30% |
| Cc1nc([P+](c2ccccc2)(c2ccccc2)c2ccccc2)c(Sc2sc(-c3ccccc3)nc2[P+](c2ccccc2)(c2ccccc2)c2ccccc2)o1 | -31.6% (active) |
| Nc1nc(-c2ccc(Cl)cc2)nc2c1sc(=S)n2-c1ccccc1 | 27.3% |
| COc1cccc(-c2nn(-c3ccccc3)cc2-c2ccnc(NCCCNC(=O)c3cccc(C(F)(F)F)c3)c2)c1 | 17.3% |
| S=C1SCN(Cc2cccs2)CN1Cc1cccs1 | 40.4% |
| CCCCCCCCc1ccc(CCC(N)(CO)CO)cc1 | -93.1% (active) |
| Cc1ccc(C2CC(c3cccc(Nc4ccncc4)c3)=Nc3c(N)nc(N)nc3N2)cc1 (stereo unspecified) | 60.2% |
| CC(C)(C)OC[C@@H]1N=C(c2ccc(Br)cc2)Nc2nc3ccccn3c2C1=O | 45.6% |
| O=C(O)CNS(=O)(=O)c1ccc(OCCOc2ccc(S(=O)(=O)NCC(=O)O)cc2)cc1 | 97.7% |
| O=C(CSc1nc2ccccc2c(=O)n1-c1ccccc1)Nc1cccc(C(=O)/C=C/c2ccccc2)c1 | 91.3% |
| NS(=O)(=O)c1ccc(NCC(=O)Nc2ccc(-c3nc4ccccc4s3)cc2)cc1 | 4.26% (active) |
| CSc1nn2c(-c3ccc4ccccc4c3)ccnc2c1C#N | 41.3% |
| O=C(CSc1nc2ccccc2[nH]1)c1ccc(N2CCOCC2)cc1 | 87.6% |
| c1ccc(Sc2ccccc2)cc1 | 102% |
| CCN(CC)CCCNC(=O)c1ccc(N)cc1O | 85.7% |
